From PubChem BioAssay come the findings set out here.

A number with no mark means an inactive call. For some of these results: Measured potencies and affinities stand elsewhere. Active and inactive are the calls of the source. Unless noted, no rule for the calls is given here.

A short description of test [1]: antimalarial activity against Dd2 strain (AID 2302;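 active = growth inhibition above 50% at the single 2 µM test dose, taken to imply half-maximal potency below 2 µM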;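 also: 0% = DMSO untreated growth and 100% = chloroquine plus artemisinin killed control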). The conditions noted are these: P. falciparum Dd2 in RBCs, LDH growth readout, 72 h; at 2 µM; stronger effect = higher value.
Test [2] can be described thus: human hepatoma cell viability loss – ATP luminescence, cytotoxicity control for P. falciparum antimalarial project, primary screen (AID 2303;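 active = inhibition above 50%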;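 also: 0% = DMSO wells and 100% = digitonin-killed cells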). The conditions noted are these: HepG2 viability, 24-48 h, at 10 µM, stronger effect = higher value.
The target of test [3] is L-lactate dehydrogenase (Plasmodium falciparum (isolate CDC / Honduras)) (UniProt Q27743). As to the kind of experiment: PfLDH activity inhibition – cell lysate, 3D7 strain, counter-screen for P. falciparum growth inhibition project (AID 2304).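 Also: 0% = vehicle and 100% = reference inhibitor.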 The conditions noted are these: P. falciparum 3D7 crude extract, LDH APAD/NBT absorbance; at 2 µM; stronger effect = higher value. For orientation: A counterscreen serves to expose hits that act by an unwanted route or on another target.

A short description of test [4]: inhibition of 3D7 malaria parasite growth – strain 3D7 (AID 2306).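 Also: 0% = DMSO wells and 100% = chloroquine plus artemisinin control wells.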 The conditions noted are these: P. falciparum 3D7 erythrocytic growth, LDH absorbance, 72 h; at 2 µM; stronger effect = higher value.
For test [5], the target named is Calcium-dependent protein kinase 1 (Plasmodium falciparum (isolate 3D7)) (UniProt P62344). The experiment in a line: PfCDPK1 kinase inhibitors, biochemical, TCAMS library (AID 1159585; cut-off not given, nearly all actives have IC50 up to about 0.98 µM;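 also: inhibitors leave more ATP so luminescence rises with inhibition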). The conditions noted are these: recombinant PfCDPK1, Kinase-Glo ATP depletion luminescence. A general note: Kinase-Glo measures the ATP left after a reaction by luminescence.
In test [6] the target is Plasmodium falciparum protein kinase 6 (PK6, PF3D7_1337100) (UniProt Q8IDW1). The experiment in a line: PfPK6 kinase inhibitors, biochemical, TCAMS library (AID 1159586). The conditions noted are these: recombinant PfPK6, Kinase-Glo ATP depletion luminescence.
Test [7] has as its target Protein kinase 7 (PK7), Plasmodium falciparum 3D7 (PF3D7_0213400) (UniProt Q7YTF7). As to the kind of experiment: inhibition of Plasmodium PK7 catalytic activity – biochemical, TCAMS antimalarial set, Kinase-Glo luminescence (AID 1159587). The conditions noted are these: recombinant PfPK7, Kinase-Glo ATP depletion luminescence.
Test [8] has as its target Calcium-dependent protein kinase 4 (Plasmodium falciparum (isolate 3D7)) (UniProt Q8IBS5). The experiment in a line: PfCDPK4 kinase inhibitors, biochemical, TCAMS library (AID 1159588; cut-off not given, nearly all actives have IC50 up to about 0.91 µM). The conditions noted are these: recombinant PfCDPK4, Kinase-Glo ATP depletion luminescence.

Sequence of Calcium-dependent protein kinase 1 (Plasmodium falciparum (isolate 3D7)) (P62344 whole entry, looked up): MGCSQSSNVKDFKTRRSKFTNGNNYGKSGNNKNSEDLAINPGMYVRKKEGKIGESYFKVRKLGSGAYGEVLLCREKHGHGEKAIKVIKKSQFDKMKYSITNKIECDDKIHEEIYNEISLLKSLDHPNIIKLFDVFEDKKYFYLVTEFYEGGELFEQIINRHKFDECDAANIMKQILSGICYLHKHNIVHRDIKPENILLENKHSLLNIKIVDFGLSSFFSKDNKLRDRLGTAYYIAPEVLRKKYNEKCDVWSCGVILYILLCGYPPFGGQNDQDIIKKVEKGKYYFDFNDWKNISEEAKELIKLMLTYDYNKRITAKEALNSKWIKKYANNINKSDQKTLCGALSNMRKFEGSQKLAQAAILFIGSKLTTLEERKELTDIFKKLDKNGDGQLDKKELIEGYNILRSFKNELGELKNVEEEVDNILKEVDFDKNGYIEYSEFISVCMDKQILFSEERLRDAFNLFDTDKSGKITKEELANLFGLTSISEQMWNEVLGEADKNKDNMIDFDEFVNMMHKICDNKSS
Sequence of L-lactate dehydrogenase (Plasmodium falciparum (isolate CDC / Honduras)) (Q27743 whole entry, looked up): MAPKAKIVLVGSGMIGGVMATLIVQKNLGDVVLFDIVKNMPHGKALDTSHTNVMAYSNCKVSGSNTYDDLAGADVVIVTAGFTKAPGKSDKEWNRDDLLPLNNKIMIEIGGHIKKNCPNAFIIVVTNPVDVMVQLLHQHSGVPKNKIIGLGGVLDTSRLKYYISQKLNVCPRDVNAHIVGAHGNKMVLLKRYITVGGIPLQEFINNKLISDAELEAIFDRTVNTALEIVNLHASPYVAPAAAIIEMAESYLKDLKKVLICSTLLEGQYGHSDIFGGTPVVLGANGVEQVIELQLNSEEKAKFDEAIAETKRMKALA
Sequence of Plasmodium falciparum protein kinase 6 (PK6, PF3D7_1337100) (Q8IDW1 1-305): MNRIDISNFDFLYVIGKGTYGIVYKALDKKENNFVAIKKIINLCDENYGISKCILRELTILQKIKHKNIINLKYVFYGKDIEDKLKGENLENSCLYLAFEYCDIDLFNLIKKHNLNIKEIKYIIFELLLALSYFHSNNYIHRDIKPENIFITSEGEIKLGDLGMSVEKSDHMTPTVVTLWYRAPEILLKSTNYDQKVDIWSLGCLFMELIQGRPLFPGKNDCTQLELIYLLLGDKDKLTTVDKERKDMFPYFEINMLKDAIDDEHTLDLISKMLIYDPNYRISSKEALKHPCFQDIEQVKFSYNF
Sequence of Calcium-dependent protein kinase 4 (Plasmodium falciparum (isolate 3D7)) (Q8IBS5 whole entry, looked up): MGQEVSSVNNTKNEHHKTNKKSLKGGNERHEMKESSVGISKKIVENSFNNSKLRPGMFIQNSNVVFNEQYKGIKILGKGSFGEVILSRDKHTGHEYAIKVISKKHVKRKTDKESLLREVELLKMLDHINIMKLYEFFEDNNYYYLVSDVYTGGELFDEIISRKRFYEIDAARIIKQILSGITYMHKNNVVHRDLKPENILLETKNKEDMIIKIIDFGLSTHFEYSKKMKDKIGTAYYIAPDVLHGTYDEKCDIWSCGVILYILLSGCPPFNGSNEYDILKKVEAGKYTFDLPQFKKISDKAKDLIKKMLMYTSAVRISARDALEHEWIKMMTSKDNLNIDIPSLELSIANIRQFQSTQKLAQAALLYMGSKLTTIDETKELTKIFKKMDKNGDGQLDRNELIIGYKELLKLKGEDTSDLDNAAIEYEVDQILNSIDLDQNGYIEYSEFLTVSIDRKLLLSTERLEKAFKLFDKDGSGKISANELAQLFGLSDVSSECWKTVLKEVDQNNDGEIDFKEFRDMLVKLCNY
Sequence of Protein kinase 7 (PK7), Plasmodium falciparum 3D7 (PF3D7_0213400) (Q7YTF7 1-343): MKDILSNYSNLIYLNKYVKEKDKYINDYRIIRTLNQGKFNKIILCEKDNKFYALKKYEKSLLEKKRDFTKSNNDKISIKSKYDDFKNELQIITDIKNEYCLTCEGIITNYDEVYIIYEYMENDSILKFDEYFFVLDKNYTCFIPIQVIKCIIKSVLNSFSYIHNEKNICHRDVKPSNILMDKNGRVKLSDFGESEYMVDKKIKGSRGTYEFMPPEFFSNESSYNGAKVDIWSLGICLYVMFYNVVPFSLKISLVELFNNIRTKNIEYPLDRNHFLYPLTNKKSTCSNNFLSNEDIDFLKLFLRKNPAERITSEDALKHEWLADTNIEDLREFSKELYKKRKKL

`CCCc1cc(Cc2cnc(N)nc2N)ccc1OCCCCCC(=O)O`: the results for the growth inhibition in test [1] and in test [4] were -2% and 97% (active), respectively. Also, the results for the inhibition in test [2] and in test [3] were 3% and 1%, respectively. Besides, the result in test [5], in test [6], in test [7] and in test [8] was inactive.

As to `Cc1cc(NCCC(=O)NCc2cccc(F)c2)nc(Nc2ccccc2)n1`, the growth inhibition was 15% in test [1] and 94% (active) in test [4]. For the same molecule, the inhibition (as a rule, the change of the read-out against control, counted positive when it falls) is -4% in test [2] and -3% in test [3]. The result in test [5], in test [6], in test [7] and in test [8] was inactive.

As to `COc1ccc(CNc2nc(NCc3ccccc3)c3cc(OC)c(OC)cc3n2)cc1OC`, the figures for the growth inhibition in test [1] and in test [4] were 99% (active) and 103% (active), respectively. Moreover, the inhibition in test [2] is 24%; in test [3] it was -6%. Moreover, the result in test [5], in test [6], in test [7] and in test [8] was inactive.

With `COc1cc(Nc2nccn3c(-c4ccsc4)cnc23)cc(OC)c1OC`, the growth inhibition in test [1] was 78% (active); in test [4], 93% (active). In addition, the inhibition in test [2] is 26%; in test [3], 3%. Besides, the result in test [5], in test [6], in test [7] and in test [8] was inactive.

For `CCN(CC)CCCNCc1ccc(-c2ccc(C(F)(F)F)cc2)cc1`, the results for the growth inhibition in test [1] and in test [4] were 35% and 95% (active), respectively. Moreover, the inhibition in test [2] was 53% (active); in test [3] it was -4%. For the same molecule, the outcome in test [5], in test [6], in test [7] and in test [8] was inactive.

Regarding `C[C@H]1CN(Cc2cccc(-c3cc(CNC(=O)c4cccc(C(=O)c5ccc(Cl)c(Cl)c5)c4)ccc3F)c2)CCN1`, the results for the growth inhibition in test [1] and in test [4] were 42% and 85% (active), respectively. The inhibition is 40% in test [2] and 2% in test [3]. Further, the outcome in test [5], in test [6], in test [7] and in test [8] was inactive.

`O=C(NCCCCN1CCN(c2cccc3c2CCCC3)CC1)c1ccc(NC(=O)c2ccc(Cl)cc2)cc1`: the growth inhibition was 85% (active) in test [1] and 101% (active) in test [4]. The inhibition in test [2] is 35%; in test [3], 3%. The outcome in test [5], in test [6], in test [7] and in test [8] was inactive.

On to `CN1CCC(N(C)C(=O)C=Cc2cn(-c3ccccc3)nc2-c2cc3ccccc3o2)CC1`, for which the growth inhibition was 5% in test [1] and 92% (active) in test [4]. For the same molecule, the inhibition was 38% in test [2] and 2% in test [3]. Besides, the outcome in test [5], in test [6], in test [7] and in test [8] was inactive.

With `Oc1ccc(CCNc2nc(NCc3ccccc3-c3ccc(C(F)(F)F)cc3)nc(N3CCCNCC3)n2)cc1`, the growth inhibition in test [1] is 2%; in test [4], 95% (active). For the same molecule, the inhibition in test [2] is 12%; in test [3], 0%. Also, the result in test [5], in test [6], in test [7] and in test [8] was inactive.

For the molecule `Cc1ccc(NC(=O)Nc2ccc(Cl)cc2)cc1-c1ccc(C(=O)Nc2ccncc2)cc1`, the results for the growth inhibition in test [1] and in test [4] were 63% (active) and 99% (active), respectively. The inhibition was 54% (active) in test [2] and -1% in test [3]. Further, the outcome in test [5], in test [6], in test [7] and in test [8] was inactive.

In the case of `O=C(Nc1ccc(-c2cccc(-c3nc4ccc(C(F)(F)F)cc4[nH]3)c2)cc1)c1ccc(=O)[nH]n1`, the growth inhibition in test [1] is 13%; in test [4], 87% (active). For the same molecule, the inhibition was 72% (active) in test [2] and -4% in test [3]. Moreover, the result in test [5], in test [6], in test [7] and in test [8] was inactive.

Take `COc1cccc(N(CCCN2C(=O)c3cccc4cccc(c34)C2=O)C(=O)c2ccccc2C)c1`: the growth inhibition was 70% (active) in test [1] and 86% (active) in test [4]. Besides, the figures for the inhibition in test [2] and in test [3] were 20% and -7%, respectively. For the same molecule, the result in test [5], in test [6], in test [7] and in test [8] was inactive.

In the case of `Cc1[nH]c(C)c([N+](=O)[O-])c(=O)c1-c1ccc(Oc2ccccc2)cc1`, the growth inhibition in test [1] was 97% (active); in test [4], 98% (active). Also, the inhibition is 11% in test [2] and 3% in test [3]. For the same molecule, the result in test [5], in test [6], in test [7] and in test [8] was inactive.

With `COc1ccc(NC(=O)[C@H](Cc2ccccc2)Nc2cc(C)nc(NCCc3ccc(F)cc3)n2)cc1`, the growth inhibition is 82% (active) in test [1] and 101% (active) in test [4]. The inhibition was 17% in test [2] and -3% in test [3]. Moreover, the result in test [5], in test [6], in test [7] and in test [8] was inactive.

For the molecule `CN(Cc1cccc(O)c1)C1CCN(c2cc(NC(=O)c3ccc(F)cc3)ccn2)CC1`, the growth inhibition is 9% in test [1] and 94% (active) in test [4]. The values for the inhibition in test [2] and in test [3] were 24% and -2%, respectively. In addition, the result in test [5], in test [6], in test [7] and in test [8] was inactive.

Take `COc1ccc(NC(=O)C2c3ccccc3C(=O)N(C3CCCC3)C2c2cccs2)cc1OC` (stereo not given): the growth inhibition in test [1] is 96% (active); in test [4], 90% (active). Further, the figures for the inhibition in test [2] and in test [3] were -5% and -2%, respectively. Besides, the outcome in test [5], in test [6], in test [7] and in test [8] was inactive.

For `CCCCCCCN1CCC(CC(=O)Nc2ccnc3ccc(OC)cc23)CC1`, the figures for the growth inhibition in test [1] and in test [4] were 52% (active) and 97% (active), respectively. Further, the inhibition in test [2] is 15%; in test [3], -2%. Further, the result in test [5], in test [6], in test [7] and in test [8] was inactive.

`CC1CCCN(S(=O)(=O)c2cc(Br)cc3c2N(C(=O)C2CC2)CC3)C1` (stereo not given): the growth inhibition in test [1] is 70% (active); in test [4], 83% (active). Besides, the inhibition in test [2] was -14%; in test [3], -3%. Also, the result in test [5], in test [6], in test [7] and in test [8] was inactive.

As for `CCC(C)NC(=O)CN1CN(c2ccccc2)C2(CCN(C(=O)c3ccc(-c4ccccc4)cc3)CC2)C1=O` (stereo not given), the growth inhibition in test [1] and in test [4] was 100% (active) each time. Also, the inhibition in test [2] was -1%; in test [3], -2%. Besides, the outcome in test [5], in test [6], in test [7] and in test [8] was inactive.

`Cc1cc(OCCCN2CCCCC2)ccc1NC(=O)COc1ccc(Cl)cc1C(=O)c1cc(C#N)cc(C(F)(F)F)c1`: the figures for the growth inhibition in test [1] and in test [4] were 7% and 87% (active), respectively. Also, the inhibition was 23% in test [2] and -5% in test [3]. The outcome in test [5], in test [6], in test [7] and in test [8] was inactive.
